Reference: PubChem BioAssay AID1159580 (chemical genetic matrix, 2015)
Hit rate of the full screen: of about 5,500 compounds, about 2,000 (36%) were called active. Not shown: some 18% with an inconclusive outcome. Cut-off read from the data, not from the text of the source: active = normalized growth mostly below about 0.91 (no sharp cut-off); inconclusive = no clear call, values can overlap the other calls; inactive = mostly above about 0.92. The list shows a part of the results.

Assay: chemical genetic growth profiling, strain panel (AID 1159580);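 note: tested at 20 µM; growth read once vehicle control cultures reached saturation at 30 °C; 1 = growth at the plate median or of vehicle wells; lower values mean less growth of the strain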
Conditions: growth OD

Measured: normalized growth

NC(N)=NS(=O)(=O)c1ccc(N)cc1
inactive: S. cerevisiae deletion strains, locus YJR066W, strain TOR1, hits give low values 0.909 | S. cerevisiae deletion strains, locus YKL009W, strain mrt4, hits give low values 0.993 | S. cerevisiae deletion strains, locus YKL068W, hits give low values 1 | S. cerevisiae deletion strains, locus YKL085W, strain MDH1 (second series), hits give low values 1.02 | S. cerevisiae deletion strains, locus YKL085W, strain MDH1, hits give low values 1.02 | S. cerevisiae deletion strains, locus YKL160W, strain elf1, hits give low values 0.996 | S. cerevisiae deletion strains, locus YKL190W, strain CNB1, hits give low values 1.01 | S. cerevisiae deletion strains, locus YKR001C, strain vps1, hits give low values 1.01 | S. cerevisiae deletion strains, locus YKR026C, strain gcn3, hits give low values 0.955 | S. cerevisiae deletion strains, locus YKR091W, strain srl3, hits give low values 0.991 | S. cerevisiae deletion strains, locus YLL001W, strain dnm1, hits give low values 0.998 | S. cerevisiae deletion strains, locus YLL026W, hits give low values 0.991 | S. cerevisiae deletion strains, locus YLL041C, strain sdh2, hits give low values 0.973 | S. cerevisiae deletion strains, locus YLR027C, strain aat2, hits give low values 0.974 | S. cerevisiae deletion strains, locus YLR039C, strain RIC1, hits give low values 1.02 | S. cerevisiae deletion strains, locus YLR058C, strain SHM2, hits give low values 1.02 | S. cerevisiae deletion strains, locus YLR102C, strain apc9, hits give low values 0.986 | S. cerevisiae deletion strains, locus YLR113W, strain HOG1, hits give low values 0.967 | S. cerevisiae deletion strains, locus YLR221C, strain rsa3, hits give low values 0.984 | S. cerevisiae deletion strains, locus YLR258W, strain gsy2, hits give low values 0.998 | S. cerevisiae deletion strains, locus YLR262C, strain YPT6 (second series), hits give low values 0.984 | S. cerevisiae deletion strains, locus YLR262C, strain YPT6, hits give low values 1.03 | S. cerevisiae deletion strains, locus YLR268W, strain sec22, hits give low values 0.996 | S. cerevisiae deletion strains, locus YLR320W, strain mms22, hits give low values 0.992 | S. cerevisiae deletion strains, locus YLR330W, strain CHS5, hits give low values 1.01 | S. cerevisiae deletion strains, locus YLR342W, strain FKS1 (second series), hits give low values 1.01 | S. cerevisiae deletion strains, locus YLR342W, strain FKS1, hits give low values 0.977 | S. cerevisiae deletion strains, locus YLR357W, strain rsc2, hits give low values 0.986 | S. cerevisiae deletion strains, locus YLR370C, strain arc18, hits give low values 0.981 | S. cerevisiae deletion strains, locus YLR371W, strain rom2, hits give low values 0.993 | S. cerevisiae deletion strains, locus YLR384C, strain iki3, hits give low values 0.995 | S. cerevisiae deletion strains, locus YLR418C, strain cdc73, hits give low values 0.994 | S. cerevisiae deletion strains, locus YML016C, strain PPZ1, hits give low values 1.01 | S. cerevisiae deletion strains, locus YML032C, strain rad52, hits give low values 0.987 | S. cerevisiae deletion strains, locus YML120C, strain ndi1, hits give low values 0.978 | S. cerevisiae deletion strains, locus YML124C, strain tub3, hits give low values 0.992 | S. cerevisiae deletion strains, locus YMR058W, strain fet3, hits give low values 0.984 | S. cerevisiae deletion strains, locus YMR078C, strain ctf18, hits give low values 0.997 | S. cerevisiae deletion strains, locus YMR125W, strain sto1, hits give low values 0.966 | S. cerevisiae deletion strains, locus YMR129W, hits give low values 0.997 | S. cerevisiae deletion strains, locus YMR205C, strain PFK2, hits give low values 1 | S. cerevisiae deletion strains, locus YMR223W, strain ubp8, hits give low values 0.996 | S. cerevisiae deletion strains, locus YMR231W, strain pep5, hits give low values 1 | S. cerevisiae deletion strains, locus YMR307W, strain GAS1, hits give low values 1.03 | S. cerevisiae deletion strains, locus YNL067W, strain RPL9B, hits give low values 1.03 | S. cerevisiae deletion strains, locus YNL071W, strain lat1, hits give low values 0.986 | S. cerevisiae deletion strains, locus YNL128W, strain TEP1, hits give low values 1.03 | S. cerevisiae deletion strains, locus YNL153C, strain GIM3, hits give low values 1.04 | S. cerevisiae deletion strains, locus YNL183C, strain NPR1, hits give low values 0.918 | S. cerevisiae deletion strains, locus YNL209W, strain ssb2, hits give low values 0.993 | S. cerevisiae deletion strains, locus YNL233W, strain BNI4, hits give low values 1.03 | S. cerevisiae deletion strains, locus YNL248C, strain rpa49, hits give low values 0.972 | S. cerevisiae deletion strains, locus YNL250W, strain rad50, hits give low values 0.987 | S. cerevisiae deletion strains, locus YNL271C, strain bni1, hits give low values 0.985 | S. cerevisiae deletion strains, locus YNL298W, strain CLA4, hits give low values 0.994 | S. cerevisiae deletion strains, locus YNL307C, strain MCK1, hits give low values 0.987 | S. cerevisiae deletion strains, locus YNL322C, strain KRE1 (second series), hits give low values 0.967 | S. cerevisiae deletion strains, locus YNR049C, strain mso1, hits give low values 0.981 | S. cerevisiae deletion strains, locus YNR052C, strain pop2, hits give low values 0.986 | S. cerevisiae deletion strains, locus YOL006C, strain TOP1, hits give low values 1.09 | S. cerevisiae deletion strains, locus YOL012C, strain htz1 0.841 | S. cerevisiae deletion strains, locus YOL147C, strain pex11, hits give low values 0.992 | S. cerevisiae deletion strains, locus YOR001W, strain rrp6, hits give low values 0.986 | S. cerevisiae deletion strains, locus YOR061W, strain CKA2, hits give low values 1.02 | S. cerevisiae deletion strains, locus YOR069W, strain VPS5, hits give low values 1.01 | S. cerevisiae deletion strains, locus YOR070C, strain gyp1, hits give low values 0.979 | S. cerevisiae deletion strains, locus YOR080W, strain dia2, hits give low values 0.985 | S. cerevisiae deletion strains, locus YOR083W, strain WHI5, hits give low values 0.979 | S. cerevisiae deletion strains, locus YOR106W, strain vam3, hits give low values 0.976 | S. cerevisiae deletion strains, locus YOR136W, strain idh2, hits give low values 0.986 | S. cerevisiae deletion strains, locus YOR144C, strain elg1, hits give low values 0.99 | S. cerevisiae deletion strains, locus YOR184W, strain ser1, hits give low values 1.02 | S. cerevisiae deletion strains, locus YOR231W, strain MKK1, hits give low values 0.98 | S. cerevisiae deletion strains, locus YOR265W, strain rbl2, hits give low values 0.979 | S. cerevisiae deletion strains, locus YOR270C, strain vph1, hits give low values 0.973 | S. cerevisiae deletion strains, locus YOR290C, strain snf2, hits give low values 0.992 | S. cerevisiae deletion strains, locus YOR316C, strain cot1, hits give low values 0.993 | S. cerevisiae deletion strains, locus YPL051W, strain arl3, hits give low values 0.997 | S. cerevisiae deletion strains, locus YPL055C, strain LGE1, hits give low values 1.07 | S. cerevisiae deletion strains, locus YPL078C, strain atp4, hits give low values 0.994 | S. cerevisiae deletion strains, locus YPL106C, strain sse1, hits give low values 0.953 | S. cerevisiae deletion strains, locus YPL240C, strain hsp82, hits give low values 0.991 | S. cerevisiae deletion strains, locus YPL256C, strain CLN2, hits give low values 0.953 | S. cerevisiae deletion strains, locus YPR119W, strain clb2, hits give low values 0.994 | S. cerevisiae deletion strains, locus YPR141C, strain kar3, hits give low values 0.997 | S. cerevisiae deletion strains, locus YPR163C, strain tif3, hits give low values 0.997 | S. cerevisiae deletion strains, locus YPR167C, strain met16, hits give low values 0.993 | S. cerevisiae deletion strains, strain wtn01, hits give low values 0.988 | S. cerevisiae strains, strain wild type, hits give low values 1.02
